The list is not random: actives were taken first. Their share in the collection is about 1.3%.
ID4 SMM: binders of human ID4 protein, primary screen, biochemical, small molecule microarray, single point; DNA-binding protein inhibitor ID-4 (Homo sapiens), P47928; AID 624137, 2012; Flag-ID4 binding, fluorescence F/B; calls only; actives 1.2% (n = 31,000); call rule not given here;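 further: a binder raises fluorescence above local background on the spot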
STK33 kin inh: STK33 kinase inhibitors, primary screen, biochemical, luminescence, ADP-Glo, MBP substrate; Serine/threonine-protein kinase 33 (Homo sapiens), Q9BYT3; inhibition, % at 12.5 µM; actives 0.44% (n = 27,000); in the data active means inhibition above about 20%; inconclusive means no clear call, values can overlap the other calls
Target sequence (Q9BYT3 whole entry, looked up): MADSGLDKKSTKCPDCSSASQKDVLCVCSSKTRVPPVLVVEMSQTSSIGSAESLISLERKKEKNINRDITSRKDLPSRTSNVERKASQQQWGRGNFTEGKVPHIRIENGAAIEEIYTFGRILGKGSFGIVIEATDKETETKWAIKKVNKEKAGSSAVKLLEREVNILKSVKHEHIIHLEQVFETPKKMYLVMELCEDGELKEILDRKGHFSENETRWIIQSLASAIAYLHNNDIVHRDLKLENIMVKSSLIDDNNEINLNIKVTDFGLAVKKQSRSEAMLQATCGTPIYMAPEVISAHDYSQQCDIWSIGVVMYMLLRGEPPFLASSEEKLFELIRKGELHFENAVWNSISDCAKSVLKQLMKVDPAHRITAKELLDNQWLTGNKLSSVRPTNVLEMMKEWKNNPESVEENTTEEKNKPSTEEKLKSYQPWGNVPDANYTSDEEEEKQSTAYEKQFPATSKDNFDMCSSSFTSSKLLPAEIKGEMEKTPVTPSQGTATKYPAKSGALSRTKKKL
The depositor's hits bear a star; i = inactive; ? = inconclusive; · = no result given; + = active, no number.

SMILES | ID4 SMM | STK33 kin inh
CC(=O)c1cccc(-n2c(CCC(=O)O)ccc2-c2ccc(C)cc2)c1 | + | -6
O=C(/C=C/c1ccc(O)cc1)CC(=O)/C=C/c1ccc(O)cc1 | · | 120*
C[C@H](CO)N1C[C@H](C)[C@@H](CN(C)CC2CCCCC2)OCc2cn(nn2)CCCC1=O | + | 1
COc1cc(S(=O)(=O)n2cnc3ccccc32)c(OC)cc1Cl | i | 4
CC(=O)Nc1ccc(OCC(O)CNC(C)C)cc1 (stereo not drawn) | + | 0
O=C(CSc1n[nH]c(-c2ccc(Cl)cc2)n1)Nc1cccc(F)c1 | i | 1
Cn1c(SCc2nc(-c3cccs3)no2)nnc1-c1ccccc1 | i | 9
COC(=O)c1ccccc1NC(=O)COc1ccc(C(C)C)cc1Br | i | -1
CCC(=O)Nc1nonc1-c1nc2ccccc2n1Cc1cc(OC)ccc1C | i | 6
CO[C@@H]1CN(C)C(=O)c2ccc(NC(C)=O)cc2OC[C@@H](C)N(CCc2ccccc2)C[C@H]1C | + | ·
COC(=O)C(=O)CC(=O)c1c(F)c(F)c(OC)c(F)c1F | · | 0
C[C@@H]1O[C@@H](OC[C@H]2O[C@@H](OCc3ccccc3)[C@H](O)[C@@H](O)[C@@H]2O)[C@H](O)[C@H](O)[C@H]1O | · | 2
C[C@@H]1CN([C@H](C)CO)C(=O)Cc2cc(NC(=O)Cc3ccccc3)ccc2O[C@@H]1CN(C)C(=O)Nc1ccccc1 | i | 0
Brc1ccc(CNc2nc3ccccc3n2CCN2CCOCC2)cc1 | i | 1
C[C@H]1CN([C@@H](C)CO)C(=O)CCCn2nncc2CO[C@@H]1CN(C)C(=O)Nc1ccccc1F | i | -4
COc1c(CC=C(C)C)c2c(c3oc(=O)c(-c4ccc(OC(C)=O)cc4)c(OC(C)=O)c13)C=CC(C)(C)O2 | · | -3
Cc1ccc(S(=O)(=O)N[C@@H]2CCCN(Cc3ccc(OCCO)cc3)C2)cc1 | + | ·
Cc1cc(C)nc(Nc2n[nH]c(-c3cccnc3)n2)n1 | i | 1
COc1cc2c(cc1OC)CN(C(=O)CSc1n[nH]c(N)n1)CC2 | + | -5
CCCNC(=O)N(C)C[C@@H]1Oc2cc(C3=CCCC3)ccc2S(=O)(=O)N([C@@H](C)CO)C[C@H]1C | i | ·
COc1ccc2c(=S)c(-c3cc4ccccc4o3)c(C)oc2c1 | · | 4
COCCNC(=S)N1CCN(Cc2ccco2)CC1 | + | 11
CC(C)n1cnc2c(NCc3ccccc3)nc(NCCO)nc21 | i | 35*
C[C@H](CO)N1C[C@H](C)[C@@H](CN(C)C(=O)Nc2ccccc2F)OCc2cnnn2CCCC1=O | + | -1
COC(=O)CSc1nc(C)cc(C)n1 | i | 2
SMILES | ID4 SMM | STK33 kin inh
COC(=O)c1ccccc1NC(=O)NCc1ccc(C(=O)O)cc1 | + | 1
CCOC(=O)Cc1[nH]nc2c1C(C1CC=CCC1)C(C#N)=C(N)O2 (stereo not drawn) | i | 4
O=C1c2ccccc2S(=O)(=O)N1CC(O)Cn1ccc2ccccc21 (stereo not drawn) | + | -4
COc1ccc(OC)c(NC(=O)c2ccc(Cl)c(S(=O)(=O)Nc3ccc(C)cc3)c2)c1 | i | -1
CC(=O)N[C@@H](Cc1c[nH]c2ccccc12)C(N)=O | i | -1
O=C(CCN1C(=O)c2ccccc2S1(=O)=O)Nc1cccc(Cl)c1Cl | i | 0
O=S(=O)(N[C@@H]1CCCN(Cc2ccc(OCCO)cc2)C1)c1ccccc1 | i | -1
C/C=C/[C@H](CCn1cc([C@H](O)c2ccccc2)nn1)[Si](C)(C)c1ccc(OC)cc1 | i | 1
COc1ccc(/C=C/C(=O)c2cc(O)ccc2O)cc1 | · | -7
C[C@H](CO)N1C[C@H](C)[C@H](CN(C)CC2CCCCC2)OCc2cn(nn2)CCCC1=O | i | -3
O=C(Nc1ccccc1C(=O)O)OCC1c2ccccc2-c2ccccc21 | · | -11
COC(=O)c1cccc(NC(=O)COc2ccc(I)cc2)c1 | i | 0
C[C@H](CO)N1C[C@H](C)[C@H](CN(C)Cc2ccccc2)Oc2cc(/C=C/c3ccccc3)ccc2S1(=O)=O | i | ·
CCN(CC(=O)Nc1ccc(I)cc1)S(=O)(=O)c1ccc2ccccc2c1 | i | 7
CNC[C@@H]1Oc2ccc(NC(=O)Cc3cn(C)c4ccccc34)cc2CC(=O)N([C@H](C)CO)C[C@@H]1C | i | 1
O=C(CSc1nnc(-c2ccc(Br)cc2)o1)Nc1ccc(Cl)c(Cl)c1 | i | 1
COc1ccc([Si](C)(C)[C@@H]2[C@@H](CCn3cc(CCO)nn3)O[C@]3(C(=O)N(Cc4cccc(N5CCOC5=O)c4)c4ccccc43)[C@H]2C)cc1 | i | ?
COc1ccc([Si](C)(C)[C@H]2[C@H](CCn3cc(CCO)nn3)O[C@@]3(C(=O)N(Cc4cccc(N5CCOC5=O)c4)c4ccccc43)[C@@H]2C)cc1 | i | 21*
Oc1ccc(CCCc2ccc3c(c2)OCO3)c(O)c1 | i | 0
COc1ccc(C(C)NC(=O)c2cc(-c3ccccn3)nc3ccc(Br)cc23)cc1OC (stereo not drawn) | i | 0
Cn1c(CN2CCOCC2)nnc1SCC(=O)Nc1cc(C(F)(F)F)ccc1Cl | i | 1
Cc1cc(Cl)ccc1OC(C)C(=O)Nc1cccc(-c2nnc(-c3ccccc3)o2)c1 (stereo not drawn) | i | 1
CCCCCCCC(=O)CCc1ccc(O)c(OC)c1 | · | -2
C[C@@H]1CN([C@@H](C)CO)S(=O)(=O)c2ccc(/C=C/c3ccccc3)cc2O[C@H]1CN(C)Cc1ccc(C(=O)O)cc1 | + | ·
O=C(/C=C/S(=O)(=O)c1ccc(Cl)cc1)c1ccc(F)cc1 | · | 7
SMILES | ID4 SMM | STK33 kin inh
C[C@H]1CN([C@@H](C)CO)C(=O)CCCn2nncc2CO[C@H]1CN(C)CC1CCCCC1 | i | -1
Cc1ccc(NC(=O)CSc2nnc(-c3ccncc3)n2C)c(Br)c1 | i | -5
CCn1c(SCC(=O)Nc2c(C)cccc2C)nnc1-c1cnccn1 | + | -3
OCCCNc1ncnc2oc(-c3ccccc3)c(-c3ccccc3)c12 | i | 32*
N#C/C(=C\c1ccc(O)c(O)c1)C(=O)c1ccc(O)c(O)c1 | i | 31*
COc1cc(C(c2c[nH]c3ccccc23)c2c[nH]c3ccccc23)c(O)c([N+](=O)[O-])c1 | i | 2
O=C(CN(CCO)C(=O)c1ccc(Cl)cc1)Nc1ccc(F)cc1 | · | -3
C[C@@H]1CN([C@@H](C)CO)C(=O)CCCn2cc(nn2)CO[C@H]1CN(C)C(=O)c1ccc(N2CCN(C)CC2)cc1 | + | -4
COc1ccccc1NC(=O)c1ccc(C(C)(C)C)cc1 | · | -1
CCc1c(O)nc(SCC(=O)Nc2ccc(C(C)=O)cc2)[nH]c1=O | + | -2
CNC[C@H]1Oc2ccc(NC(=O)Cc3ccccc3)cc2CC(=O)N([C@H](C)CO)C[C@@H]1C | + | ·
Cn1c(SCc2nc(-c3cccs3)no2)nnc1-c1ccco1 | + | 0
C[C@H]1CN([C@@H](C)CO)C(=O)Cc2cc(NC(=O)Cn3cnnn3)ccc2O[C@@H]1CN(C)C(=O)Nc1ccccc1 | i | 1
COc1cc(O)c(C(=O)/C=C/c2ccc(O)c(OC)c2)c(OC)c1 | · | 51*
COc1ccc(C(=O)C(C)Oc2cccc(NC(=O)c3ccccc3[N+](=O)[O-])c2)cc1 (stereo not drawn) | i | 1
COc1ccc([Si](C)(C)[C@@H]2[C@@H](CCO)O[C@]3(C(=O)N(Cc4cccc(N5CCOC5=O)c4)c4ccccc43)[C@H]2C)cc1 | i | 18

Screens from PubChem BioAssay.
